The numbers were not newly measured in PubChem BioAssay AID977611, which cites them from elsewhere.

Among all 3,900 compounds or so, about 3,900 (100%) were called active. Cut-off not given; nearly all actives show Kd up to about 4200 µM. The set was probably picked from earlier hits. Some of the results follow. Numbered stars: 1 amine (or outer) side, 2 acyl side, 3 side chain; on linkers, the order of the positions; unused ones are H or OH. Starred links: 1 amine or outer side, 2 acyl side, 3 side chain; linkers in the order of their positions; H or OH if unused. Where a SMILES comes first, the peptide text is derived from it. Non-standard residues stand in square brackets, D forms with d. Square brackets hold non-standard residues; d marks the D form. Residues, ends and D or L forms follow the SMILES beside them. Peptide text beside a SMILES is read from it. [ ]: non-standard residue; d: D form. X1 = O=C([C@H](Cc1ccc(O[P+](O)(O)O)cc1)N[*:1])[*:2]; Thr(P(OH)3+) = C[C@@H](O[P+](O)(O)O)[C@H](N)C(=O)O

The series is described as follows: PubChem AID 977611. The settings on record: PDB protein-ligand complexes, literature Kd.

As usually defined, the Kd is the concentration at which binding is half-saturated. Regarding `CCCCCCCCCCC[C@@H](O)CC(=O)O[C@@H]1[C@@H](N)[C@@H](O[P+](O)(O)O[P+](O)(O)OC[C@H]2O[C@@H](n3ccc(=O)[nH]c3=O)[C@H](O)[C@@H]2O)O[C@H](CO)[C@H]1O`, the Kd (protein: UDP-3-O-[3-hydroxymyristoyl] N-acetylglucosamine deacetylase, PDB entry 4mdt) was 10000 nM (active).

For the compound `CC(=O)N[C@H]1[C@@H](O[P+](O)(O)O[P+](O)(O)OC[C@H]2O[C@@H](n3ccc(=O)[nH]c3=O)[C@H](O)[C@@H]2O)O[C@H](CO)[C@@H](O)[C@@H]1O`, the dissociation constant Kd runs as follows: (protein: UDP-N-acetylglucosamine 1-carboxyvinyltransferase(C115D mutant), PDB entry 3v4t) 77000 nM (active); (protein: UDP-N-acetylglucosamine 1-carboxyvinyltransferase, PDB entry 3upk) 50000 nM (active).

`CC1=C(SC[C@H](NC(=O)CC[C@H](N)C(=O)O)[C@H](O)NCC(=O)O)C(=O)c2ccccc2C1=O`: where the note is “protein: protein yqjG, PDB entry 4g0k”, the Kd was 4300 nM (active).

Take `CCCCCCCCCCCCOS(O)(O)O`: the dissociation constant (Kd) (protein: Beta-lactoglobulin, PDB entry 4gny) was 52000 nM (active).

Consider H-MRYGQSPNM-OH, for which the Kd (protein: Protein HTP-2, PDB entry 4tzn) was 300 nM (active).

Turning to `CC[C@H](C)[C@H](NC(=O)[C@@H](NC(=O)[C@H](CC(C)C)NC(=O)[C@H](CCC(=O)O)NC(=O)[C@H](CCC(=O)O)NC(=O)[C@H](CCC(N)=O)NC(=O)[C@@H]1CCCN1C(=O)[C@H](CC(=O)O)NC(=O)[C@H](CO)NC(=O)CNC(=O)[C@H](Cc1ccc(O)cc1)NC(=O)[C@H](CC(C)C)NC(=O)[C@H](CCC(=O)O)NC(=O)[C@H](C)NC(=O)[C@H](CC(C)C)NC(=O)[C@@H](N)CCSC)[C@@H](C)CC)C(=O)O`, the Kd (protein: mouse Partitioning defective 3 homolog, PDZ 3 domain, PDB entry 2koh) was 6000 nM (active).

For the compound H-EPQYEEIPIYL-OH, the dissociation constant Kd (protein: P56 LCK Tyrosine kinase, PDB entry 1lcj) was 1 nM (active).

Consider `CC(=O)N1CCC[C@H]1C(=O)N[C@@H](CC(C)C)C(=O)N[C@@H](Cc1c[n+](C)cn1CCCCCCCCc1ccccc1)C(=O)N[C@@H](CO)C(=O)N[C@H](C(N)=O)[C@@H](C)O[P+](O)(O)O` (Ac-PL[X1]S[Thr(P(OH)3+)]-NH2), for which the dissociation constant (Kd) (protein: Serine/threonine-protein kinase PLK1 PBD, PDB entry 4o6w) is 3 nM (active).

As for `NCC(=O)N[C@@H](CCCN=C(N)N)C(=O)NCC(=O)N[C@@H](CC(=O)O)C(=O)N[C@@H](CO)C(=O)N1CCC[C@H]1C(=O)O`, for the setting “protein: Integrin alpha 5-beta 1, PDB entry 4wk2”, the dissociation constant (Kd) is 115 nM (active).

Turning to `CC[C@H](C)[C@H](NC(=O)[C@H](CCC(=O)O)NC(=O)[C@H](CC(C)C)NC(=O)[C@@H](NC(=O)[C@H](CC(=O)O)NC(=O)[C@@H]1CCCN1C(=O)[C@H](CC(=O)O)NC(=O)[C@@H](N)CC(N)=O)[C@@H](C)O[P+](O)(O)O)C(=O)N[C@@H](Cc1ccc(O)cc1)C(=O)N[C@@H](CO)C(=O)O` (H-NDPD[Thr(P(OH)3+)]LEIYS-OH), under “protein: Serine/threonine-protein kinase RAD53, PDB entry 2a0t”, the equilibrium dissociation constant (Kd) was 15000 nM (active).

Regarding `O=C1CCN([C@H]2C[C@H](O)[C@@H](CO[P+](O)(O)O)O2)C(=O)N1`, where the note is “protein: Thymidylate synthase, PDB entry 4knz”, the equilibrium dissociation constant (Kd) was 8500 nM (active).

`CC(C)C[C@H](N)C(=O)N[C@@H](Cc1ccc(O[P+](O)(O)O)cc1)C(=O)N[C@@H](CC(=O)O)C(=O)O`: for the setting “protein: THROMBIN, LIGHT CHAIN & THROMBIN, HEAVY CHAIN, PDB entry 4ch8”, the Kd is 1030 nM (active).

On to `CC(C)C[C@H](NC(=O)[C@@H](N)CC(=O)O)C(=O)N[C@@H](Cc1ccc(O[P+](O)(O)O)cc1)C(=O)N[C@@H](CC(=O)O)C(=O)N[C@@H](Cc1ccc(O[P+](O)(O)O)cc1)C(=O)N[C@@H](Cc1ccc(O[P+](O)(O)O)cc1)C(=O)N1CCC[C@H]1C(=O)O`, for which the Kd (protein: THROMBIN, LIGHT CHAIN & THROMBIN, HEAVY CHAIN, PDB entry 4ch2) is 1030 nM (active).

On to `CC[C@H](C)[C@H](NC(=O)[C@H](Cc1ccc(O[P+](O)(O)O)cc1)NC(=O)[C@H](CC(=O)O)NC(=O)[C@@H](N)CC(N)=O)C(=O)N[C@@H](CC(=O)O)C(=O)N[C@@H](CC(N)=O)C(=O)N1CCC[C@H]1C(=O)O` (H-ND[X1]IDNP-OH), for which, for the setting “protein: E3 ubiquitin-protein ligase CBL, PDB entry 3bun”, the equilibrium dissociation constant (Kd) was 610 nM (active).

Consider H-NELNNNAP-OH, for which the Kd (protein: SPRY DOMAIN-CONTAINING SOCS BOX PROTEIN 1, PDB entry 2jk9) is 150 nM (active).
